Test results published in PubChem BioAssay AID1626 (SRMLSC, 2009).
Out of some 220,000 compounds screened, about 2,000 (0.91%) were called active. Roughly 2% stayed inconclusive and do not appear here. A selection follows. Results with a measured potency or affinity are listed apart. A number with no mark means an inactive call. Cut-off read from the data, not from the text of the source: inconclusive = inhibition above about 80% without an active follow-up result; inactive = below that; test concentration not stated here.

Test: M. tuberculosis H37Rv growth inhibitors, H37Rv strain (AID 1626);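 note: bacteria incubated seven days before Alamar blue readout; 0% = bacteria only wells and 100% = bacteria with antibiotic wells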
Settings: hits give high values, concentration not given here

SMILES	inhibition [%]
CCN=C1NN=C(c2cc(C)n(Cc3ccco3)c2C)CS1	8.94
CCN(CCCNC(=O)CN(C)S(=O)(=O)c1ccc2c(c1)CCC(=O)N2)c1cccc(C)c1	-2.39
O=C(COC(=O)C1CCN(S(=O)(=O)c2cccs2)CC1)Nc1ccccc1Br	-7.27
CCCCn1c(=O)[nH]c2ccccc21	3.85
O=c1[nH]c2ccccc2n1CCCN1CCCCC1	-2.47
O=C(Nc1cccc(Cl)c1)/C(=C\c1cccnc1)NC(=O)c1ccco1	2.59
Cc1ccc(OCCNC(=O)c2cccc(Oc3ccc(C(F)(F)F)cc3[N+](=O)[O-])c2)cc1	1.39
CN1CCN(Cc2c(O)ccc3cc(Br)ccc23)CC1	21
Oc1ccc2ccccc2c1CN1CCCC1	12.7
Cc1ccc2c(c1)C1CN(C)CCC1N2C(=O)c1cn(-c2ccccc2)nc1-c1ccccc1 (stereo not drawn)	10.5
O=C(CNC(=O)c1ccc(-c2ccccc2)cc1)OCc1c(Cl)cccc1Cl	-1.9
CC(=O)Nc1ccc(C(=O)NCC(=O)OCc2c(F)cccc2Cl)cc1	-1.08
COc1ccc(N(C(=O)c2ccco2)C(C(=O)NC2CCCC2)c2ccc(N(C)C)cc2)cc1 (stereo not drawn)	-10.8
COc1ccc(NC(=O)N/C=C/c2ccccc2)cc1	-0.86
COc1cc(C(C[N+](=O)[O-])c2c(N)n(C)c(=O)n(C)c2=O)ccc1O (stereo not drawn)	1.8
COc1ccccc1C(C[N+](=O)[O-])c1c(N)n(C)c(=O)n(C)c1=O (stereo not drawn)	40.8
CCCOc1cccc(C2C(C(=O)c3ccco3)=C(O)C(=O)N2CCN(CC)CC)c1 (stereo not drawn)	-7.15
CC(C(=O)N1CCCC1)N1CCN(c2ccccc2O)CC1 (stereo not drawn)	-5.08
C/C(O)=C(\N=Nc1cc(C)ccc1O)C(N)=O	0.25
Cc1ccc(Cn2ccc(NC(=O)c3cc(C4CC4)on3)n2)cc1	-5.45
CCc1nc2sc3ccccc3c(=O)c2c(=O)n1CCOC	-3.87
COc1ccc(Cn2c(C(C)C)nc3sc4ccccc4c(=O)c3c2=O)cc1	17.7
O=C(COc1ccccc1Br)Nc1ccccc1C(F)(F)F	1.69
O=c1c2[nH]c3ccccc3c2ncn1CCC1=CCCCC1	-3.83
COc1ccc2[nH]c3c(NCCC4=CCCCC4)ncnc3c2c1	50.8

SMILES	inhibition [%]
CCNC(=S)NNC(=S)NCc1ccccc1	-6.54
CCOC(=O)c1ccc(NC(C)=O)c([N+](=O)[O-])c1	-0.43
CCCNc1ccc(C(=O)OCC)cc1[N+](=O)[O-]	-2.78
COc1cc(S(N)(=O)=O)c(OC)cc1N	-5.42
COC(=O)CCn1nc(-c2ccc(Cl)cc2)c2ccccc2c1=O	0.44
CCCNC(=O)C1CCN(S(=O)(=O)c2cccc3nonc23)CC1	3.34
O=C(NCc1cccs1)C(=O)NCC(c1ccco1)N1CCN(c2ccccc2F)CC1 (stereo not drawn)	4.89
O=C(/C=C\c1ccco1)Nc1nc(-c2ccccc2)cs1	9.29
O=C(/C=C/c1ccco1)Nc1nc(-c2ccccc2)cs1	9.68
Cc1csc(NC(=O)C2CCCC2)n1	-11.7
CC(=O)Nc1ccc(C(=O)Nc2nc(-c3ccccn3)cs2)cc1	0.25
CC1CC1C(=O)Nc1nc(-c2ccc(Cl)s2)cs1 (stereo not drawn)	9.3
CC1CC1C(=O)Nc1nc(-c2ccccc2)cs1 (stereo not drawn)	-12.6
Cc1ccnc2nc(C(=O)Nc3nc(-c4ccccn4)cs3)nn12	-1.5
C[C@@H](C(=O)Nc1nc(-c2ccccn2)cs1)N1C(=O)C2CCCCC2C1=O (stereo partly drawn)	1.46
O=C(NCc1ccc(F)cc1)C1CCCN(S(=O)(=O)c2cccc3nsnc23)C1 (stereo not drawn)	-3.19
NC1=NC(=O)C(Cc2cc(Cl)ccc2Cl)S1 (stereo not drawn)	-5.29
CCOC(=O)C1(C)NC(c2ccc(OC)c(OC)c2)C2C(=O)N(CC)C(=O)C21 (stereo not drawn)	-0.15
O=C(O)c1ccc(S(=O)(=O)c2ccc(Sc3ccc(C(=O)O)c(C(=O)O)c3)cc2)cc1	-20.9
CCOC(=O)COc1ccc(S(=O)(=O)NCc2ccco2)cc1	10.1
Cc1cc(C(=O)N2CCOCC2)c(C)o1	-4.61
COCCOc1ccc(C(F)(F)F)cc1NC(=O)c1ccc(C)cc1	2.93
CCN1C(=O)CC(c2ccco2)Sc2ccccc21 (stereo not drawn)	4.45
O=P(O)(O)C12CC3CC(CC(C3)C1)C2	1.57
O=C(/C=C/c1cccc([N+](=O)[O-])c1)NCCSCc1ccc(Cl)cc1	11.2

SMILES	inhibition [%]
CC(C)(C)c1cc(C(=O)NCC(=O)OCC(=O)c2cccc([N+](=O)[O-])c2)cc(C(C)(C)C)c1	-4.29
Cc1cccc([N+](=O)[O-])c1NC(=O)CN(Cc1ccccc1)Cc1ccccc1	-0.69
CN(CCc1ccccn1)c1ncnc2[nH]ncc12	2.15
COc1cccc2sc(Nc3nc(-c4ccncc4)cs3)nc12	1.36
COc1ccc(-c2csc(NC(=O)C3CC(=O)N(c4ccc5c(c4)OCCO5)C3)n2)cc1 (stereo not drawn)	28
O=C(NCc1ccccn1)c1ccc(Br)s1	-0.44
COc1cccc2sc(NN)nc12	7.32
O=C(Nc1nc(-c2cc(Cl)sc2Cl)cs1)c1ccc(Br)s1	1.52
CC(=O)Nc1ccc(-c2csc(NC(=O)C3CC(=O)N(c4ccc5c(c4)OCCO5)C3)n2)cc1 (stereo not drawn)	-1.99
Cc1csc(NC(=O)c2ccc(Cl)cc2[N+](=O)[O-])n1	-4.05
O=C(Nc1nccs1)c1cc(Cl)ccc1[N+](=O)[O-]	3.23
Cc1ccc(C(=O)Nc2nc(-c3cc(Cl)sc3Cl)cs2)cc1	3.4
COc1ccccc1C(=O)Nc1c(C)cc(Br)cc1C	21.1
CCCN1C(=O)C(O)(CC(=O)c2cccc(OC)c2)c2ccccc21 (stereo not drawn)	-1.3
O=C(O)c1ccc(N2C(=O)CC(SC(=NCc3ccc4c(c3)OCO4)Nc3ccccc3)C2=O)cc1 (stereo not drawn)	1.43
CCc1ccc(NC(=O)c2cnn(-c3ccccc3)c2C)cc1	1.29
COc1ccc(-n2c(Cc3cccs3)nnc2SCC(=O)Nc2ccc3c(c2)OCCO3)cc1	-1.02
COc1ccc(-c2cc(C(=O)NC3CCCC3)no2)cc1OC	9.4
O=[N+]([O-])c1cccc(-c2nnc(CNC3CC3)o2)c1	1.99
CC(C)c1ccc(OCC(=O)N2CCCCCC2)c(Br)c1	4.07
Cc1ccc(NC(=O)C2CC(=O)Nc3nncn32)cc1 (stereo not drawn)	-5.26
Cc1c(Cl)cccc1S(=O)(=O)Nc1ccnn1C	-14.5
O=C(Nc1nccs1)C12CC3CC(C1)CC(C(=O)Nc1nccs1)(C3)C2	1.25
O=C(Nc1ccccn1)C12CC3CC(C1)CC(C(=O)Nc1ccccn1)(C3)C2	-2.92
O=C(CCSc1ccccc1)Nc1nccs1	3.44

SMILES	inhibition [%]
O=C(Nc1nc(-c2nc3ccccc3s2)cs1)C1CC1	7.59
c1ccc(Nc2nc(-c3ccncc3)cs2)cc1	5.87
O=C(CCS(=O)(=O)c1ccccc1)Nc1nc(-c2ccccn2)cs1	73.5
c1ccc(-c2csc(Nc3cccnc3)n2)nc1	10.1
O=C(CN1C(=O)CCC1=O)Nc1nc(-c2ccccn2)cs1	2.51
O=c1[nH]c(N2CCOCC2)nc2ncn(Cc3ccccc3)c12	-3.03
COc1ccc(NS(=O)(=O)c2ccc(Cl)c(C(=O)O)c2)cc1S(=O)(=O)N1CCCCC1	-7.19
O=c1[nH]c(N2CCc3ccccc3C2)nc2c1CCC2	-0.21
CCOC(=O)N1CCN(c2ccc([N+](=O)[O-])cc2F)CC1C (stereo not drawn)	9.74
CCCCn1c(CNC(C)=O)nc2ccccc21	1.64
COC(=O)c1[nH]c2cc(C)ccc2c1NC(=O)CN1CCN(c2ccccc2OC)CC1	45
CCC(C)NC(=S)Nc1ccc(F)cc1 (stereo not drawn)	0.18
CCc1nnc(NC(=O)C(NC(=O)c2ccccc2Cl)C(C)C)s1 (stereo not drawn)	3.06
Cc1csc(NC(=O)C(NC(=O)c2ccccc2F)C(C)C)n1 (stereo not drawn)	5.45
CCOC(=O)c1sc(=NC(=O)/C=C/c2ccccc2)n(C)c1C	-0.27
COc1ccc(/C(N)=N/OC(=O)c2ccc3c(c2)OCO3)cc1	3.21
O=[N+]([O-])c1cccc(Cl)c1CSc1ccccn1	0.94
O=C(CCCn1cnc([N+](=O)[O-])n1)Nc1cccc(Cl)c1Cl	1.24
O=[N+]([O-])c1ncn(Cc2ccccc2Cl)n1	3.07
O=C(COC(=O)/C=C/c1ccccc1)Nc1cc(C(F)(F)F)ccc1N1CCOCC1	-0.9
CC(C)N(Cc1cn(C)nc1-c1cccc(Cl)c1)Cc1nccn1C	7.78
CN1CCC(=NNC(=O)COc2ccc(Cl)cc2)CC1	2.45
COc1ccccc1OCC(=O)NNc1c2ccccc2nc2ccccc12	-2.19
